Measured values as given in PubChem BioAssay (NCATS).
Records with an inconclusive call do not appear. Where a call stands in place of a potency, no number is given. Active and inactive are the calls of the source. Calls come from the whole dose curve; as a rule, active = well fitted cell-killing curve with a large enough effect; inconclusive = small, poorly fitted or top-dose-only effect; inactive = flat fitted curve, though single readings scatter.

Assay: Cell Viability - LYMP2-020 (AID 986); note: nearly all actives have a fitted effect of over 55% in size
Conditions: series mostly up to 92.2 µM
Description: NIH Chemical Genomics Center [NCGC]
NIH Molecular Libraries Screening Centers Network [MLSCN]
National Institutes of Environmental Health Sciences [NIEHS]
National Toxicology Program [NTP]
We have developed a 1536-well cell-based assay for quantitative high throughput screening (qHTS) against a number of cell lines to determine in vitro cytotoxicity of small molecules. This particular assay uses a human lymphoblastoid cell line (LYMP2-020) purchased from Coriell Institute for Medical Research.
NCGC Assay Protocol Summary:
The CellTiter-Glo luminescent cell viability assay (Promega) is a homogeneous method to measure the number of viable cells in culture. The end point readout of this assay is based on quantitation of intracellular ATP, an indicator of metabolic activity, using the luciferase reaction. Luciferase catalyzes the oxidation of beetle Luciferin to oxyluciferin and light in the presence of ATP. The luminescent signal is proportional to amount of ATP present.
Using the CellTiter-Glo luminescent cell viability assay, the amount of cellular ATP was measured in the lymphoblastoid cell line with complete culture medium following compound treatment for 24 hours. The assay was performed in opaque white Kalypsys 1536-well plates. In the screen, tetraoctylammonium bromide was used as positive control. Library compounds were measured for their ability to cause acute toxicity in the cell line, as reflected by a decrease in intracellular ATP levels, in a concentration-dependent manner. […] AC50 values were determined from concentration-response data modeled with the standard Hill equation.
qHTS protocol for CellTiter Glo lymphoblastoid cellular assay
[Step] [Parameter] [Value] [Description]
1. Reagent; 5 uL; 2500 lymphoblastoid cells/well
2. Time; 5 hr; 37 C incubation
4. Controls; 23 nL; Tetraoctylammonium bromide 6.4pM to 92 uM
5. Time; 24 hr; 37 C incubation
6. Reagent; 5 uL; CellTiter Glo reagent
7. Time; 30 min; Room Temperature
8. Detection; Luminescence; Viewlux plate reader
Keywords: cell viability, cytotoxicity, lymphoblastoid cell line, luminescence, NTPHTS, NTPHTS_NCGC, NIEHS, DSSTox, MLSMR, MLSCN, NIH Roadmap, qHTS, NCGC
Potency is the fitted concentration of half-maximal effect.

Question: Which Potency does the source give for `Cc1ncc[nH]1` here?
Answer: Its Potency is “inactive”.

Question: Which Potency does the source give for `CC1=CC(=O)NS(=O)(=O)O1` here?
Answer: The Potency was “inactive”.

Question: With `C=C1C(CCl)(CCl)C2(Cl)C(Cl)C(Cl)C1(Cl)C2(Cl)Cl` (centres undefined) as the compound, how does the Potency read?
Answer: The Potency was 50.1 µM (active).

Question: With `CCOC(C)OCC` as the compound, how does the Potency read?
Answer: Its Potency is “inactive”.

Question: For `OC[C@H]1O[C@@H]2O[C@H]3[C@H](O)[C@@H](O)[C@@H](O[C@H]4[C@H](O)[C@@H](O)[C@@H](O[C@H]5[C@H](O)[C@@H](O)[C@@H](O[C@H]6[C@H](O)[C@@H](O)[C@@H](O[C@H]7[C@H](O)[C@@H](O)[C@@H](O[C@H]1[C@H](O)[C@H]2O)O[C@@H]7CO)O[C@@H]6CO)O[C@@H]5CO)O[C@@H]4CO)O[C@@H]3CO`, which Potency is on record?
Answer: The Potency was “inactive”.

Question: Which Potency does the source give for `CC(C)(C)CC(C)(C)c1ccc(OCCO)cc1` here?
Answer: Its Potency is “inactive”.

Question: Which Potency does the source give for `OCC(O)CO` here?
Answer: The Potency was “inactive”.

Question: For `[O-][N+](=Nc1ccccc1)c1ccccc1`, which Potency is on record?
Answer: The Potency was “inactive”.

Question: Which Potency does the source give for `CCCCO` here?
Answer: The Potency was “inactive”.

Question: Which Potency does the source give for `COC(=O)c1ccccc1O` here?
Answer: Its Potency is “inactive”.

Question: For `CC1=CCC2CC1C2(C)C` (centres undefined), which Potency is on record?
Answer: Its Potency is “inactive”.

Question: For `CO/N=C(/C(=O)N[C@@H]1C(=O)N2C(C(=O)O)=C(COC(N)=O)CS[C@H]12)c1ccco1`, which Potency is on record?
Answer: The Potency was “inactive”.

Question: With `O=P(O)(O)O` as the compound, how does the Potency read?
Answer: Its Potency is “inactive”.

Question: Which Potency does the source give for `ClC(Cl)Cl` here?
Answer: The Potency was “inactive”.

Question: With `CC[C@H]1OC(=O)[C@H](C)[C@@H](O[C@H]2C[C@@](C)(OC)[C@@H](O)[C@H](C)O2)[C@H](C)[C@@H](O[C@@H]2O[C@H](C)C[C@H](N(C)C)[C@H]2O)[C@](C)(O)C[C@@H](C)CN(C)[C@H](C)[C@@H](O)[C@]1(C)O` as the compound, how does the Potency read?
Answer: Its Potency is “inactive”.

Question: Which Potency does the source give for `C/C=C/C=C/C(=O)O` here?
Answer: Its Potency is “inactive”.

Question: For `C[C@H](CCC(=O)O)[C@H]1CC[C@H]2[C@@H]3CC[C@@H]4C[C@H](O)CC[C@]4(C)[C@H]3C[C@H](O)[C@]12C`, which Potency is on record?
Answer: The Potency was “inactive”.

Question: For `Nc1ccc(N=Nc2ccccc2)c(N)n1`, which Potency is on record?
Answer: The Potency was “inactive”.

Question: Which Potency does the source give for `Nc1nccs1` here?
Answer: The Potency was “inactive”.

Question: For `Oc1ccc(/C=C/c2cc(O)cc(O)c2)cc1`, which Potency is on record?
Answer: Its Potency is “inactive”.

Question: For `OB(O)O`, which Potency is on record?
Answer: Its Potency is “inactive”.

Question: Which Potency does the source give for `NC(N)=O` here?
Answer: The Potency was “inactive”.

Question: With `c1ccc2ccccc2c1` as the compound, how does the Potency read?
Answer: The Potency was “inactive”.

Question: For `CCCCC`, which Potency is on record?
Answer: Its Potency is “inactive”.

Question: With `O=c1n(CC2CO2)c(=O)n(CC2CO2)c(=O)n1CC1CO1` (centres undefined) as the compound, how does the Potency read?
Answer: The Potency was 25.1 µM (active).

Question: For `CC(C)O`, which Potency is on record?
Answer: Its Potency is “inactive”.

Question: With `Oc1cccc(O)c1O` as the compound, how does the Potency read?
Answer: The Potency was “inactive”.

Question: With `Cc1ccc(S(=O)(=O)O)cc1C` as the compound, how does the Potency read?
Answer: Its Potency is “inactive”.

Question: For `Nc1ncnc2c1ncn2[C@H]1CC[C@@H](CO)O1`, which Potency is on record?
Answer: Its Potency is “inactive”.

Question: For `CO`, which Potency is on record?
Answer: The Potency was “inactive”.

Question: For `OCc1ccccc1`, which Potency is on record?
Answer: Its Potency is “inactive”.

Question: For `C[C@H](CCC(=O)O)[C@H]1CC[C@H]2[C@@H]3[C@H](O)C[C@@H]4C[C@H](O)CC[C@]4(C)[C@H]3C[C@H](O)[C@]12C`, which Potency is on record?
Answer: The Potency was “inactive”.

Question: With `NCCN` as the compound, how does the Potency read?
Answer: The Potency was “inactive”.

Question: With `OCl` as the compound, how does the Potency read?
Answer: The Potency was “inactive”.
